High-throughput results as filed in PubChem BioAssay.
Rows were chosen to be rich in hits. Some 7% of all compounds tested hit in one or more screens of this group.
ADAM17 inh: inhibitors of human ADAM17; hit rate 0.83% among 370,000; inhibition, % at 6.95 µM; AID 720648; recombinant ADAM17, EDANS/DABCYL FRET peptide cleavage; P78536;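 active means inhibition above the mean of compounds lying between control limits plus 3 SD, set per campaign, cut at about 8.5% in these data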;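 further: 0% = DMSO-only wells as the low control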
NR3A LBD binder: modulators (binders) of human NR3A ligand-binding domain. NR3A LBD differential scanning fluorimetry, Tm shift; 0% = protein alone, 100% = glycine-bound protein. Tm shift relative to glycine control, % at 25 µM. hit rate 2.5% among 340,000;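 active means melting temperature shift of at least 10% of the positive control shift, at one fixed dose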
proKLK7 act: proKLK7 (human) activation, primary screen; P49862; purified proKLK7, EDANS-DABCYL substrate fluorescence; 100% is mature enzyme control, 0% vehicle; activation, % at 7 µM; hit rate 0.9% among 370,000; AID 652039;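 active means activation above the mean of all tested compounds plus 3 SD, computed per campaign excluding outliers beyond control limits, cut at about 13% in these data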
rCAG binder: r(CAG) repeat RNA binding; TO-PRO-1 dye displacement fluorescence; hit rate 1.3% among 370,000; inhibition, % at 3 µM;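 active means inhibition above the plate cutoff, the mean of all test compounds on that plate plus 3 SD, cut at about 35% in these data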;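 further: 0% = DMSO alone and 100% = 100 µM mitoxantrone as full dye displacement; higher means more dye released from RNA so lower well fluorescence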
AHR activator: activates the human aryl hydrocarbon receptor | activation, % at 5 µM | P35869 | AHR-responsive luciferase reporter cells, luminescence | hit rate 2.5% among 320,000; in the data active means activation above about 47%;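 further: 0% = vehicle wells and 100% = reference agonist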
Target sequence (P35869 whole entry, looked up): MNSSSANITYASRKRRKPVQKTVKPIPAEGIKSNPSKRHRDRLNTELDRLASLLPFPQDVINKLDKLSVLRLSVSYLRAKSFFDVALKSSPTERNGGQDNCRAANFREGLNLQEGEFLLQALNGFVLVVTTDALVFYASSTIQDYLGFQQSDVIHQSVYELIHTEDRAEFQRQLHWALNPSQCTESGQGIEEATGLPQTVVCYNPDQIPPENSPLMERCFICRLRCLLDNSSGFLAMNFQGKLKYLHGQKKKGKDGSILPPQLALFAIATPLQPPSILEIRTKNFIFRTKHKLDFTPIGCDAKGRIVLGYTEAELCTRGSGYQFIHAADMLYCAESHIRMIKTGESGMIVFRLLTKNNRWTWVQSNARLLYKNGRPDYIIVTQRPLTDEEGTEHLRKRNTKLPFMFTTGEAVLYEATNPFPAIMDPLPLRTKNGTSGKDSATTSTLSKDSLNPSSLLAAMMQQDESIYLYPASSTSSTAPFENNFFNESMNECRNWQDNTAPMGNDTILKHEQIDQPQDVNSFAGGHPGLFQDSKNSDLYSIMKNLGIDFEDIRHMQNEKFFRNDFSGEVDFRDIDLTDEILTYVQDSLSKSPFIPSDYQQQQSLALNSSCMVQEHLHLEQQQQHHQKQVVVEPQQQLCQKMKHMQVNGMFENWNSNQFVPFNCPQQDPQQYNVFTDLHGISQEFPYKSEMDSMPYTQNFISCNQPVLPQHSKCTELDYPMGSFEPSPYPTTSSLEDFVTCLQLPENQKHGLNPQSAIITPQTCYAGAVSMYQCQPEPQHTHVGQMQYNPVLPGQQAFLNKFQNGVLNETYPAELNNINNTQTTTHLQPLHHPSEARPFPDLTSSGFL
ADAM10 inh: inhibitors of human ADAM10; hit rate 0.62% among 370,000; AID 720582; O14672; inhibition, % at 7 µM; recombinant ADAM10, EDANS/DABCYL FRET peptide cleavage, 3 h;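 active means inhibition above a per-campaign cutoff equal to the mean of compounds falling between control-based bounds plus 3 SD, cut at about 20% in these data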;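 further: 0% = DMSO wells while the 100% control is not disclosed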
rCAG bind conf: r(CAG) RNA repeat binding, confirmation; shares compounds with rCAG binder; TO-PRO-1 dye displacement fluorescence; inhibition, % at 3 µM; hit rate 70% among 4,300; AID 652065;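 active means inhibition above a per-plate cutoff, the mean inhibition of sample wells plus 3 SD, cut at about 35% in these data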;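 further: loss of TO-PRO-1 fluorescence as compound displaces dye from 1x1 AA loop RNA; 0% = DMSO only wells and 100% = 100 µM mitoxantrone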
dCAG dye counter: counter-screen for rCAG RNA binders: DNA CAG dye complex inhibitors; shares compounds with rCAG binder; d(CAG) DNA oligo TO-PRO-1 dye displacement, fluorescence; inhibition, % at 3 µM; hit rate 94% among 4,300;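 active means inhibition above its plate's cutoff, the mean test-well inhibition plus 3 SD, cut at about 4.8% in these data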;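 further: 0% = DNA dye mix with DMSO and 100% = 100 µM mitoxantrone; hits displace the dye from DNA and so lower well fluorescence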
The depositor's hits bear a star.

Screening CC(=O)O[C@H]1CC[C@]2(C)C3CC[C@]4(C)[C@@H]([C@H](C)/C=C/[C@H](C)C(C)C)CC[C@H]4[C@@]34C=C[C@]2(C1)N(C(=O)c1ccccc1)O4 (stereo not given in full) returned ADAM17 inh -0.9, proKLK7 act 0.1, rCAG binder 3.2 and ADAM10 inh -3.0.
For C=CCn1c(Cc2cccs2)nnc1SCC(=O)Nc1cccc2ccccc12 the results were ADAM17 inh -1.6, proKLK7 act 0.3, rCAG binder 1.8 and ADAM10 inh -5.7.
O=C(O)c1cccc(-n2cccc2C=C2C(=O)c3ccccc3C2=O)c1 was read as ADAM17 inh 3.3, NR3A LBD binder 0.6, proKLK7 act 0.6, rCAG binder 57.3*, AHR activator 5.3, ADAM10 inh 0.0, rCAG bind conf 46.7* and dCAG dye counter 13.6*.
Screening O=C(CSCc1ccc(Cl)cc1)Nc1ccc(Br)cc1C(=O)O returned ADAM17 inh 3.3, NR3A LBD binder -2.6, proKLK7 act 0.5, rCAG binder 43.9*, AHR activator -1.5, ADAM10 inh 4.7, rCAG bind conf 36.0* and dCAG dye counter 8.7*.
`Cc1cc(C)nc(/N=C(\NC(=O)C(C)(C)C)Nc2ccccc2)n1` gave ADAM17 inh -0.1, NR3A LBD binder 1.2, proKLK7 act -0.6, rCAG binder 1.6, AHR activator 5.9 and ADAM10 inh -3.9.
COc1ccc(CC(=O)Nc2ccc(-c3nc4cc(C)ccc4o3)c(O)c2)cc1OC was read as ADAM17 inh -2.2, NR3A LBD binder -6.4, proKLK7 act -3.0, rCAG binder 3.5, AHR activator -8.3 and ADAM10 inh -13.9.
For O=S1(=O)c2ccc(N3CCSCC3)cc2Oc2ccccc2CN1Cc1cn(Cc2ccc(F)cc2)nn1 the results were ADAM17 inh 5.0, proKLK7 act -1.2, rCAG binder 7.1 and ADAM10 inh 8.8.
Screening CCc1ccc([C@@H]2CC=C(C(=O)O)[C@H](c3ccccc3F)N2S(=O)(=O)c2ccc(C)cc2)cc1 returned ADAM17 inh -1.4, NR3A LBD binder 1.0, proKLK7 act -0.5, rCAG binder 68.8*, AHR activator -3.4, ADAM10 inh 3.2, rCAG bind conf 72.8* and dCAG dye counter 34.7*.
For O=C(Nc1sc2c(c1C(=O)O)CCCCC2)c1cccs1 the results were ADAM17 inh -3.3, NR3A LBD binder -2.6, proKLK7 act 0.0, rCAG binder 35.9*, AHR activator 21.1, ADAM10 inh -5.8, rCAG bind conf 18.5 and dCAG dye counter 4.7*.
`Cc1cc(O)cc(=O)n1-c1ccc(Cl)c(C(F)(F)F)c1` gave ADAM17 inh -1.2, proKLK7 act -0.4, rCAG binder 3.4 and ADAM10 inh -1.9.
`CCCN1C(=O)/C(=C/c2ccncc2)SC1=S` gave ADAM17 inh -0.4, NR3A LBD binder -1.3, proKLK7 act 0.0, rCAG binder 2.0, AHR activator 0.4 and ADAM10 inh 2.0.
CCN(CC)S(=O)(=O)c1cccc(-c2n[nH]c(=S)n2/N=C/c2ccc(Br)cc2)c1 was read as ADAM17 inh 5.9, NR3A LBD binder 22.2*, proKLK7 act -0.2, rCAG binder 78.5*, AHR activator 2.9, ADAM10 inh 12.3, rCAG bind conf 83.0* and dCAG dye counter 47.9*.
O=C(Nc1cccc(C(=O)O)c1)/C(=C\C=C\c1ccccc1)NC(=O)c1ccccc1 was read as ADAM17 inh -1.1, NR3A LBD binder -2.7, proKLK7 act -0.2, rCAG binder 29.1, AHR activator 0.1 and ADAM10 inh 5.5.
Screening COc1ccc(CNS(=O)(=O)CC2NCc3cc(OC)ccc32)cc1 (stereo not given) returned ADAM17 inh -11.7, proKLK7 act -1.1, rCAG binder 7.5 and ADAM10 inh -36.4.
Cc1ccc(S(=O)(=O)N(C(=O)c2ccco2)c2cc3sc(=O)oc3c3ccccc23)cc1 was read as ADAM17 inh 6.1, NR3A LBD binder -4.2, proKLK7 act -0.4, rCAG binder 87.7*, AHR activator 43.8, ADAM10 inh 15.9, rCAG bind conf 40.1* and dCAG dye counter 17.3*.
Screening CCOc1ccc(-n2c(SCC(=O)Nc3ccc(S(=O)(=O)Nc4nccs4)cc3)nnc2-c2ccco2)cc1 returned ADAM17 inh 4.4, proKLK7 act -0.2, rCAG binder 67.9*, ADAM10 inh 4.2, rCAG bind conf 68.6* and dCAG dye counter 27.9*.
`O=C(O)c1ccc(Cl)c(S(=O)(=O)Nc2ccccc2C(=O)Nc2ccc(Cl)cc2)c1` gave ADAM17 inh -1.5, NR3A LBD binder 29.4*, proKLK7 act 0.0, rCAG binder 45.4*, AHR activator 32.2, ADAM10 inh -0.2, rCAG bind conf 46.3* and dCAG dye counter 17.1*.
`Cc1cc(NS(=O)(=O)c2ccc(NC(=O)C(C)Oc3cc(C)c(Cl)c(C)c3)cc2)no1` (stereo not given) gave ADAM17 inh -5.1, NR3A LBD binder -4.0, proKLK7 act -0.3, rCAG binder 69.1*, AHR activator 0.0, ADAM10 inh 2.5, rCAG bind conf 66.0* and dCAG dye counter 27.8*.
Screening COc1cc(/C=N/Nc2nc3ccccc3s2)cc([N+](=O)[O-])c1O returned ADAM17 inh -1.3, NR3A LBD binder -4.7, proKLK7 act -0.1, rCAG binder 14.2, AHR activator 40.8 and ADAM10 inh -10.8.
For COc1cc(/C=N/N=C2/NC(=O)C(CC(=O)O)S2)ccc1OCc1cccc(Cl)c1 (stereo not given) the results were ADAM17 inh 0.5, NR3A LBD binder 0.7, proKLK7 act -1.0, rCAG binder 43.5*, AHR activator 2.9, ADAM10 inh 9.5, rCAG bind conf 26.5 and dCAG dye counter 5.5*.
Screening O=C(NC(=S)Nc1cc(C(F)(F)F)ccc1Cl)c1ccccc1 returned ADAM17 inh -1.1, NR3A LBD binder -5.7, proKLK7 act 0.4, rCAG binder 0.8, AHR activator 24.6 and ADAM10 inh 2.0.
`Cc1noc(NS(=O)(=O)c2ccc(NC(=O)c3cc(S(=O)(=O)Nc4ccc(F)cc4)ccc3Cl)cc2)c1C` gave ADAM17 inh 0.9, NR3A LBD binder 4.1, proKLK7 act -0.3, rCAG binder 59.2*, ADAM10 inh 4.0, rCAG bind conf 51.5* and dCAG dye counter 22.8*.
`O=C(CSc1nnc(-c2cccs2)o1)c1cccc([N+](=O)[O-])c1` gave ADAM17 inh -0.2, proKLK7 act 0.5, rCAG binder 4.5 and ADAM10 inh 1.2.
O=C(CCCn1c(=O)c2cccn2c2cccnc21)NCc1cccc(Br)c1 was read as ADAM17 inh 2.4, NR3A LBD binder 1.1, proKLK7 act 0.3, rCAG binder -0.5, AHR activator -5.4 and ADAM10 inh -2.7.
